Screens (PubChem)
Sampled rows, rich in hits. Any-hit rate of the full collection: about 0.51%.
Tat export inh = E. coli Tat export inhibitors, primary screen, MC4100, TorA-mCherry reporter, fluorescence, single point | inhibition, % at 10 µM | 0.036% of 340,000 active | AID 488895, 2010;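 active = mean replicate inhibition at least 50% and at least half of replicates individually reaching 50%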;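 also: exported cargo escapes ClpAP degradation while cytoplasmic cargo is degraded and loses fluorescence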
E coli growth-1 = E. coli V3065 growth inhibition, primary screen, counter-screen for AddAB inhibitor project, absorbance, OD600 | 18 h | inhibition, % at 11.9 µM | 0.27% of 330,000 active | AID 449728, 2010;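 active = inhibition above the campaign's mean inhibition across all tested compounds plus 3 SD, cut at about 9.9% in these data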;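 also: uninfected addAB+ strain grown without phage in ampicillin broth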
E coli growth-2 = E. coli growth inhibition, primary screen, OD600; AID 1053175, 2014; Escherichia coli growth, 23 h; hits give low values; 0.21% of 330,000 active; OD600 absorbance (no concentration beside the values);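 active = OD600 absorbance below the run mean of sample wells minus 3.6 SD, in any replicate, cut at about 0.56 in these data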
AddAB inh = growth inhibition of E. coli expressing H. pylori AddAB, primary screen, AddAB inhibitor project, absorbance; inhibition, % at 11.9 µM; 0.29% of 330,000 active; in the data active = inhibition above about 12%
phage Ecoli inh = growth loss of phage-infected E. coli, primary screen, RecBCD inhibitor project, absorbance, with phage, HTS. inhibition, % at 11.9 µM. 0.26% of 360,000 active. AID 651602, 2012; in the data active = inhibition above about 11%
AddAB conf = growth loss of phage-infected E. coli expressing H. pylori AddAB, confirmation, AddAB inhibitor project, absorbance, E. coli V3065, T4 phage, triplicate; shares compounds with AddAB inh; inhibition, % at 11.9 µM; OD; T4 phage with gene 2 nonsense mutations; 64% of 880 active;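 active = mean inhibition above a set limit taken from the earlier primary screen, cut at about 13% in these data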;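 also: higher means less bacterial growth since AddAB block lets phage replicate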
RecBCD counter = growth loss of RecBCD+ E. coli with mutant T4 phage, counter-screen for AddAB inhibitor project, absorbance, V66 E. coli. shares compounds with AddAB inh. OD growth. inhibition, % at 11.9 µM. 73% of 880 active. AID 488955, 2010;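 active = mean inhibition above the mean of solvent-only control wells plus 3 SD, cut at about 4% in these data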;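 also: optical density read after an 18 h incubation at 37 °C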
Bact viability = bacterial viability inhibition counter-screen, confirmation, counter-screen for AddAB inhibitor project, absorbance; 35% of 880 active; shares compounds with AddAB inh; AID 488956, 2010; inhibition, % at 11.9 µM; absorbance (AddAB counterscreen); in the data active = inhibition above about 25%
RecBCD conf = growth loss of phage-infected RecBCD+ E. coli, confirmation, RecBCD inhibitor project, absorbance, E. coli V66, T4 gene 2 phage. shares compounds with phage Ecoli inh. inhibition, % at 11.9 µM. 45% of 890 active. E. coli V66 + T4 2- phage, growth OD;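 active = mean inhibition over triplicates exceeding the hit threshold derived in the original primary screen, cut at about 11% in these data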
Ecoli viability = E. coli viability inhibition, counter-screen for RecBCD inhibitor project, absorbance, high throughput; shares compounds with phage Ecoli inh; absorbance (OD) growth; inhibition, % at 11.9 µM; 29% of 890 active; in the data active = inhibition above about 20%;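 also: E. coli strain V66 grown with compound alone and no phage infection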
AddAB counter = growth loss of phage-infected AddAB-carrying E. coli, confirmation, counter-screen for RecBCD inhibitor project, absorbance, E. coli V3065, T4 phage | AID 651984, 2013 | shares compounds with phage Ecoli inh | 45% of 890 active | inhibition, % at 11.9 µM | E. coli expressing H. pylori AddAB + T4 phage, OD growth; gene 2 mutant T4, recBCD-deleted host;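 active = mean inhibition above the solvent-only control wells' mean plus 3 SD, cut at about 22% in these data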;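 also: higher means less bacterial growth from phage killing when AddAB is blocked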
Each line names hits and unclear results; the compound was inactive in the other large screens (follow-up assays come after a bar, where shown).

Oc1c(Br)c(Br)c(Br)c(Br)c1Br	E coli growth-1 15, AddAB inh 18 (no result: E coli growth-2, phage Ecoli inh) | AddAB conf 22 | RecBCD counter 20 | Bact viability inactive
COC(=O)C1=C(c2ccccc2)CC2CCC1N2C(=O)NCCS(C)=O (stereo unspecified)	none (no result: Tat export inh, E coli growth-1, AddAB inh, phage Ecoli inh)
COC(=O)C1=C(c2ccc(C(C)=O)cc2)CC2CCC1N2C(=O)NC1CC1 (stereo unspecified)	none (no result: Tat export inh, E coli growth-1, AddAB inh, phage Ecoli inh)
CN(C)C1C(=O)C(C(N)=O)=C(O)[C@@]2(O)C(=O)C3=C(O)c4c(O)cccc4[C@@](C)(O)C3CC12 (stereo partly specified)	E coli growth-2 0.065 (no result: Tat export inh, E coli growth-1, AddAB inh, phage Ecoli inh)
Fc1ccc(CNCCc2ccccc2)cc1	none
CCCN(CCC)C1Cc2cc(OC)c(OC)cc2C1	E coli growth-1 99, AddAB inh 98 | AddAB conf inactive | RecBCD counter inactive | Bact viability inactive
CC(=NN1CCCCCC1)c1c(O)n(-c2ccc(C)cc2)c(=O)[nH]c1=O	none (no result: Tat export inh, E coli growth-1, AddAB inh, phage Ecoli inh)
COC(=O)C1C(O)C(C)C(O)C(C)C=CC=C(C)C(=O)Nc2c(C)c(OC(C)=O)c3c(c2O)C(=O)C(C)=C2OCOC(=C23)C(C)=CC(C)(O)C(O)C(C)C1O (stereo unspecified)	E coli growth-2 0.12 (no result: Tat export inh, E coli growth-1, AddAB inh, phage Ecoli inh)
CN(C)C1C(=O)C(C(N)=O)=C(O)[C@@]2(O)C(=O)C3=C(O)c4c(O)cccc4[C@@](C)(O)C3C(O)C12 (stereo partly specified)	E coli growth-2 0.07 (no result: Tat export inh, E coli growth-1, AddAB inh, phage Ecoli inh)
OC(c1ccc(F)cc1)(c1ccc(F)cc1)C1CCCN1 (stereo unspecified)	none (no result: Tat export inh, E coli growth-1, AddAB inh, phage Ecoli inh)
C1=C(CCNCc2ccccc2)CCCC1	E coli growth-2 0.45
Cc1cc([N+](=O)[O-])c2ccccc2[n+]1[O-]	E coli growth-1 21, E coli growth-2 0.48, AddAB inh 28 (no result: phage Ecoli inh) | AddAB conf 99 | RecBCD counter 11 | Bact viability 33
COc1cc2cc(C(=O)N3CC(COS(C)(=O)=O)c4ccc(O)cc43)[nH]c2c(OC)c1OC (stereo unspecified)	Tat export inh 58 (no result: E coli growth-1, E coli growth-2, AddAB inh, phage Ecoli inh)
COC(=O)C1=C(c2cccc(C#N)c2)CC2CCC1N2C(=O)N1CCC(O)CC1 (stereo unspecified)	none (no result: Tat export inh, E coli growth-1, AddAB inh, phage Ecoli inh)
CCCNC1=C(C)C(=O)C2=C(C1=O)C(COC(N)=O)[C@]1(OC)C3NC3CN21 (stereo partly specified)	E coli growth-1 46, E coli growth-2 0.13, AddAB inh 44, phage Ecoli inh 23 | AddAB conf 98 | RecBCD counter 45 | Bact viability 82
Cc1ccccc1[N+](=O)[O-]	none
Cc1ccc(C[n+]2c(-c3ccc(C)cc3)cc(-c3ccc(C)cc3)cc2-c2ccc(C)cc2)cc1	E coli growth-1 25, E coli growth-2 0.41, AddAB inh 16 (no result: phage Ecoli inh) | AddAB conf 55 | RecBCD counter 12 | Bact viability inactive
COC(=O)C1=C(c2cccc(OCc3ccccc3)c2)CC2CCC1N2C(=O)NCc1ccc(Br)cc1 (stereo unspecified)	none (no result: Tat export inh, E coli growth-1, AddAB inh, phage Ecoli inh)
COC(=O)C1=C(c2ccc3ccccc3c2)CC2CCC1N2C(=O)N1CCOCC1 (stereo unspecified)	none (no result: Tat export inh, E coli growth-1, AddAB inh, phage Ecoli inh)
CN1/C(=C\C=C\C2=[N+](C)c3ccc4ccccc4c3C2(C)C)C(C)(C)c2ccccc21	E coli growth-1 51, AddAB inh 30 (no result: Tat export inh, E coli growth-2, phage Ecoli inh) | AddAB conf 77 | RecBCD counter 66 | Bact viability 78
Clc1ccc(C(c2ccc(Cl)cc2)n2cc[n+](CC(OCc3ccc(Cl)cc3Cl)c3ccc(Cl)cc3Cl)c2)cc1 (stereo unspecified)	E coli growth-2 0.094
Cc1nc2c(=O)n(C)c(=O)nc-2n(C)n1	E coli growth-1 42, E coli growth-2 0.049, AddAB inh 41, phage Ecoli inh 42 | AddAB conf 48 | RecBCD counter 39 | Bact viability 42 | RecBCD conf 43 | Ecoli viability 48 | AddAB counter 61
COC(=O)C1=C(c2ccc(OC)c(OC)c2)CC2CCC1N2C(=O)NCCc1ccccc1 (stereo unspecified)	none (no result: Tat export inh, E coli growth-1, AddAB inh, phage Ecoli inh)
COC(=O)C1=C(c2ccc(S(C)(=O)=O)cc2)CC2CCC1N2C (stereo unspecified)	none (no result: Tat export inh, E coli growth-1, AddAB inh, phage Ecoli inh)
O=c1c(C=NN2CCOCC2)c(O)n(-c2ccccc2)c(=S)n1-c1ccccc1	none (no result: Tat export inh, E coli growth-1, AddAB inh, phage Ecoli inh)
CCn1nc(-c2ccccc2)nc2c(=O)n(C)c(=O)nc1-2	none (no result: phage Ecoli inh)
CC1CCC2C(C)C(=O)OC3OC4(C)CCC1C32OO4 (stereo unspecified)	E coli growth-2 0.43
COC(=O)C1=C(c2ccc(F)cc2OCc2ccccc2)CC2CCC1N2C(=O)NC1CC1 (stereo unspecified)	none (no result: Tat export inh, E coli growth-1, AddAB inh, phage Ecoli inh)
c1ccc(-c2nc(N3CCOCC3)s[n+]2-c2ccccc2)cc1	E coli growth-2 0.52
COC(=O)C1=C(c2ccc(F)cc2F)CC2CCC1N2C(=O)N1CCOCC1 (stereo unspecified)	none (no result: Tat export inh, E coli growth-1, AddAB inh, phage Ecoli inh)
CNc1cc(Cl)c2nonc2c1[N+](=O)[O-]	E coli growth-2 0.46 (no result: E coli growth-1, AddAB inh)
CN1CCN(c2ccc([N+](=O)[O-])c3no[n+]([O-])c23)CC1	Tat export inh 51, E coli growth-1 103, E coli growth-2 0.057, AddAB inh 102, phage Ecoli inh 30 | AddAB conf 101 | RecBCD counter 19 | Bact viability 89 | RecBCD conf 14 | Ecoli viability inactive | AddAB counter 101
O=c1[nH]c(=S)n(C2CC2)c(O)c1C=NCc1ccc(F)cc1	E coli growth-1 15, AddAB inh 27 | AddAB conf 62 | RecBCD counter inactive | Bact viability 26
COC(=O)C1=C(c2cccc(C#N)c2)CC2CCC1N2C(=O)NCCO (stereo unspecified)	none (no result: Tat export inh, E coli growth-1, AddAB inh, phage Ecoli inh)
O=c1[nH]c(=S)n(C2CC2)c(O)c1C=NCc1cccnc1	none (no result: Tat export inh, phage Ecoli inh)
